Screening results: PubChem BioAssay, National Center for Advancing Translational Sciences (NCATS)
PNC inhibitor: blocks assembly of the perinucleolar compartment. activity change (PNC), negative = inhibition, % at 10 µM. actives 3.1% (n = 140,000). PC3M PTB-GFP, PNC prevalence imaging, 16 h; active compounds read low;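 active = readout at or below -70, meaning at least 70% loss of cells showing the perinucleolar compartment, a nuclear body marking cancer cells; inconclusive = readout between -30 and a set limit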
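Read-out is percentage of cells bearing a perinucleolar compartment, from automated 20x imaging of fixed, Hoechst-stained PC3M PTB-GFP cells. Cells were seeded 4 h, then exposed 16 h to compound (23 nl of library stock) in duplicate plates.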
IMPase Li cell: IMPase inhibition in cells with lithium potentiation. Potency, µM (highest dose often 59.4 µM), actives largely listed as inhibitors. AID 1457. CHO-M1 cells, IP1 TR-FRET (IP-One), carbachol + lithium. actives 0.35% (n = 210,000);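 note: IP1 builds up when IMPase is blocked and the TR-FRET signal falls; nearly all actives have a fitted effect of over 50% in size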
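Test compounds were applied to CHO-M1 cells previously cultured for 16–30 h at 2000 per well. A small lithium amount accompanied them; after 30 min at 37C, IP1 was quantified by TR-FRET.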
IMPase inh: membrane-permeable compound that blocks inositol monophosphatase; inhibition (IP1 accumulation), % at 46.1 µM; P97697; CHO-M1 cells, IP1 accumulation, HTRF TR-FRET ratio; 120,000 tested, under 10 active; active = well fitted curve in the direction sought with a large enough effect in the signal ratio, not every such curve was filed as active; inconclusive = small, poorly fitted or top-dose-only effect, or a change in a side signal; inactive = no such curve, though single readings can be large or run the other way; the % refers to the signal ratio;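 note: cells stimulated with carbachol in lithium chloride buffer; higher means more IMPase inhibition seen as more IP1 and lower FRET ratio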
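Measured: the HTRF emission ratio (665/620 nm) plus the 620 nm donor channel, each fitted to the Hill equation to give AC50. Cells were CHO-M1 given compounds up to 46 uM and a 30 min carbachol stimulation at 37C.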
15-hLO-2 inh: inhibitors of human 15-lipoxygenase 2 (ALOX15B); purified 15hLO-2, xylenol orange hydroperoxide absorbance; actives 0.56% (n = 110,000); O15296; Potency, µM (highest dose often 57.1 µM), usual class: inhibitors; note: nearly all actives have a fitted effect of over 60% in size
Target sequence (O15296 whole entry, looked up): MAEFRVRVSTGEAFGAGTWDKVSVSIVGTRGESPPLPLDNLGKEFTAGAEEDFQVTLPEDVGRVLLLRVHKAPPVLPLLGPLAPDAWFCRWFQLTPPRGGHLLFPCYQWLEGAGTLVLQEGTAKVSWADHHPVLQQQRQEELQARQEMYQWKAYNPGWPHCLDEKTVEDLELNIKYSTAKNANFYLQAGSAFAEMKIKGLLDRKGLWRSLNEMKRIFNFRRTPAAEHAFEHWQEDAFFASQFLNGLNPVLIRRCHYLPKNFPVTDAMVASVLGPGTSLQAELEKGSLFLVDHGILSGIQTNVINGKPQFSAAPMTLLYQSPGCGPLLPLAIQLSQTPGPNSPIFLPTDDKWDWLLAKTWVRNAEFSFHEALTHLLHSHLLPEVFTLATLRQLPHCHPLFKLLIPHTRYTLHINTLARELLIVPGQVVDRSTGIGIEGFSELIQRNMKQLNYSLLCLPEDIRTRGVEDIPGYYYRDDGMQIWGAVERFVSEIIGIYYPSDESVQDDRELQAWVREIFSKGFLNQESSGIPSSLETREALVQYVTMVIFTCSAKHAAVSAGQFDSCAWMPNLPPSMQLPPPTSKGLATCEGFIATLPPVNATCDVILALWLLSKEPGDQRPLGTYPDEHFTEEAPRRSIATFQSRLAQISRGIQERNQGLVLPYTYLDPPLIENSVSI
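Enzyme 50 nM, AA 45 uM, 25 mM Hepes pH 7.5 + 0.01% Triton X-100; cpd preinc 15 min RT, rxn 90 min RT; stop/detect with 200 uM XO + 300 uM Fe(II) in 50 mM H2SO4, 30 min; A573/A405.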
12-hLO inh: 12-hLO (ALOX12) enzyme inhibition. P18054. purified 12-hLO, xylenol orange hydroperoxide absorbance. Potency, µM (doses to about 57.1 µM), usual class: inhibitors. actives 0.12% (n = 150,000); note: nearly all actives have a fitted effect of over 55% in size
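Xylenol orange chromogenic assay: hydroperoxide from 12hLO oxidises Fe(II), giving red-shifted Fe(III)-XO absorbance. Conditions: 150 nM enzyme, 40 uM arachidonic acid, 25 mM Hepes pH 7.0, 0.01% Triton X-100, 30 min, room temperature.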
HPGD block: inhibitors of human 15-hydroxyprostaglandin dehydrogenase (HPGD). purified HPGD, NADH fluorescence kinetic, PGE2 substrate. P15428. Potency, µM, most hits filed as inhibitors. AID 894. actives 4.3% (n = 150,000); active = well fitted inhibition curve with a large enough effect, not every such curve was filed as active; inconclusive = small, poorly fitted or top-dose-only effect, or another doubt; inactive = no such curve, though single readings can be large or run the other way
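NADH formation kinetics: reaction with 30 uM PGE2 and 1 mM NAD+ (final), 20 nM enzyme, Tris-HCl pH 8 with Tween 20, after 15 min compound preincubation at room temperature. Fluorescence change, last versus first of five reads.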
Each line names hits and unclear results; the compound was inactive in the other large screens. Hits are enriched below; roughly 5.4% of the tested compounds scored in any of these assays. Unless noted, calls come from the whole dose curve; as a rule, active = well fitted curve in the direction sought with a large enough effect; inconclusive = small, poorly fitted or top-dose-only effect, or another doubt; inactive = no such curve, though single readings can be large; an effect the other way counts as inactive or inconclusive.

Cc1cc(C(=O)CSc2nnc(NCc3ccccc3)s2)c(C)n1C	HPGD block 18µM
Cc1cc2ccccn2c1C(=O)c1ccc(S(=O)(=O)N(C)C)cc1	none (no result: PNC inhibitor, IMPase inh, 15-hLO-2 inh, 12-hLO inh, HPGD block)
Cc1nc2ccccn2c1C(=O)NC1CCCCC1	PNC inhibitor -105, HPGD block inconclusive
CCOC(=O)CSc1nc(-c2ccc(F)cc2)cc(C(F)(F)F)c1C#N	none (no result: PNC inhibitor, IMPase Li cell, 15-hLO-2 inh, 12-hLO inh, HPGD block)
Cc1ccc(CN2CCN(CC(=O)NCc3ccccc3Cl)C2=O)cc1	none (no result: PNC inhibitor, IMPase Li cell, 15-hLO-2 inh, 12-hLO inh, HPGD block)
Clc1ccccc1-c1nn2c(-c3ccncc3)nnc2s1	HPGD block 11µM
NCC1CCC(N)C(O[C@@H]2C(O)[C@H](O[C@H]3OC(CO)C(O)C(N)C3O)[C@@H](N)C[C@H]2N)O1 (stereo not given in full)	none (no result: PNC inhibitor, IMPase inh)
COc1ccc(NC(=S)Nc2ccc(OC)cc2OC)c(OC)c1	HPGD block 25.1µM (no result: IMPase inh, 15-hLO-2 inh)
O=c1c2ccccc2n2cnnc2n1-c1ccccc1	none
Cc1ccc(C(=O)Nc2nc(C)c(C(=O)Nc3ccc4c(c3)CCC4)s2)cc1	PNC inhibitor -89, HPGD block inconclusive (no result: 15-hLO-2 inh)
COc1ccc(NC(=O)/C(C#N)=C/c2c(C)nn(-c3ccc(F)cc3)c2Cl)cc1Cl	PNC inhibitor -83 (no result: IMPase inh, 15-hLO-2 inh)
O=C(CCCCCCN1C(=O)c2ccccc2C1=O)Nc1nccs1	HPGD block 7.9µM (no result: 15-hLO-2 inh)
CCS(=O)(=O)Nc1ccc(C(=O)c2ccccc2)cc1	HPGD block 0.28µM (no result: 15-hLO-2 inh)
Cn1nnnc1SCC(=O)Nc1ccccc1Cc1ccccc1	none
Cc1ccc(C2CC2C(=O)NNC(=S)Nc2cccc(Cl)c2)cc1 (stereo not given)	PNC inhibitor inconclusive (no result: 15-hLO-2 inh)
COc1cc(NCCC(=O)O)c2ncccc2c1	none (no result: PNC inhibitor, IMPase inh)
Brc1ccc(-c2nnc3sc(CN4CCC5(CC4)OCCO5)cn23)cc1	HPGD block inconclusive
CC(C)(C)OC(=O)NCCCCC1=CC2=CC(=O)C(C)(OC(=O)C3CCCC3)C(=O)C2=CO1 (stereo not given)	none (no result: PNC inhibitor, IMPase inh, 15-hLO-2 inh)
O=C(O)c1ccc(NS(=O)(=O)Cc2ccccc2)cc1	none (no result: PNC inhibitor, IMPase inh)
O=C(Oc1ccnc2cc(Cl)ccc12)N1CCCCCC1	PNC inhibitor inconclusive, HPGD block 31.6µM
O=C(NC1CCCCC1)c1nc2c(nnn2Cc2ccccc2Cl)c(=O)[nH]1	PNC inhibitor inconclusive, HPGD block 4.47µM (no result: 15-hLO-2 inh)
COc1ccc(/C=N/NC(=O)CCn2cnc(-c3ccccc3)c2-c2ccccc2)cc1	PNC inhibitor -108.4 (no result: IMPase inh, 15-hLO-2 inh)
N#CC1=C(N)NC(SCc2ccc(Cl)cc2)=C(C#N)C12CCCCC2	15-hLO-2 inh inconclusive
CC(C)CNS(=O)(=O)c1ccc2c(c1)OCCO2	HPGD block 31.6µM
COc1ccc2[nH]cc(CCNc3nc(-c4cccnc4)nc4ccccc34)c2c1	none (no result: PNC inhibitor, IMPase inh, 12-hLO inh, HPGD block)
CCOC(=O)c1c(C)n(C(=O)c2ccco2)c(=O)n1C(=O)c1ccco1	HPGD block 22µM
COc1ccc(Cl)cc1Nc1cc(C)nc2nc(C)nn12	HPGD block 3.55µM (no result: IMPase inh, 15-hLO-2 inh)
COc1cc(CN2CCCCC2)cc2cc(C(=O)O)c(=O)oc12	none (no result: PNC inhibitor, IMPase inh)
Cc1cccc(NC(=O)CCCCCN2C(=O)c3ccccc3C2=O)n1	HPGD block 25µM
CN(c1ccc(C(=O)NCC2CCCO2)cc1)S(C)(=O)=O (stereo not given)	PNC inhibitor -87
CCCC(=O)OCCNc1cc(SCc2ccco2)c2nonc2c1[N+](=O)[O-]	HPGD block inconclusive (no result: 15-hLO-2 inh)
CS(=O)(=O)N1CCN(C(=O)c2ccc(Cl)s2)CC1	none (no result: PNC inhibitor, IMPase inh, 15-hLO-2 inh, 12-hLO inh, HPGD block)
CC1(C(=O)Nc2nnc(SCc3ccccc3)s2)Cc2ccccc2C(=O)O1 (stereo not given)	PNC inhibitor inconclusive, HPGD block 28µM
COc1ccc(-c2nnc(OCc3ccccc3)c3ccccc23)cc1	PNC inhibitor -87.7 (no result: 15-hLO-2 inh)
COc1ccc(C(C(=O)NC2CCCC2)N(CCN(C)C)C(=O)c2snc(C(N)=O)c2N)cc1 (stereo not given)	PNC inhibitor -114, HPGD block inconclusive
Brc1cc(Br)c2nc(-c3cccs3)ccc2c1	IMPase Li cell 10µM, IMPase inh inconclusive
